Our source for the log2 fold change values is the supplement of paper PMC10849652.

Targets with a hit are over-represented here; the source holds about 8,800 in all. About 0.5% of all pairs of compound and target were hits. A number with no mark means an inactive call.

Common to all, as to test: log2 fold change, soluble protein after heating vs DMSO (PISA); higher = thermal stabilisation; K562 lysate, 10 uM; active = over 0.2 and 3.5 SD of the protein, either way, in both replicates (recomputed)
Compound in one assay: CS(=O)(=O)N1CCN(Cc2cc3nc(-c4cccc5[nH]ncc45)nc(N4CCOCC4)c3s2)CC1 [pictilisib]
In outline:
(§1)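 Log-two fold change in thermal stability relative to solvent controls is reported from duplicates. For each sample, crude K562 extract from dounce-homogenised pellets in PBS pH 7.4 with 1 mM MgCl2, at 1 mg/mL protein, was treated with 10 μM compound for 30 min. Aliquots heated for 3 min across 48°C-58°C were pooled, brought to 0.5% NP-40 at 4°C and cleared at 21,000xg for 90 min. The supernatant was quantified by TMTpro 16plex LC-MS/MS with channel sums equalised.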

Compound in a further assay: C[C@@H](Oc1cc(-c2cnn(C3CCNCC3)c2)cnc1N)c1c(Cl)ccc(F)c1Cl [crizotinib]
In outline: as §1

Compound in the next assay: C[C@H](Nc1ncnc2nc[nH]c12)c1cc2cccc(Cl)c2c(=O)n1-c1ccccc1 [duvelisib]
The method in brief:
as §1

Compound in the next assay: Cc1ccc(-n2nc(C(C)(C)C)cc2NC(=O)Nc2ccc(OCCN3CCOCC3)c3ccccc23)cc1 [doramapimod]
The method in brief:
as §1

Compound in a further assay: Cc1ccc(NC(=O)c2ccc(CN3CC[C@H](N(C)C)C3)c(C(F)(F)F)c2)cc1Nc1nccc(-c2cncnc2)n1 [bafetinib]
In outline:
as §1

Compound in another assay: CS(=O)(=O)CCNCc1ccc(-c2ccc3ncnc(Nc4ccc(OCc5cccc(F)c5)c(Cl)c4)c3c2)o1 [lapatinib]
The method in brief:
as §1

Compound in assay [1]: C[C@H](C1=CC=C(C=C1)C(=O)NC2=C3C=CNC3=NC=C2)N
In outline: as §1

Compound in another assay: Cc1cc(Nc2cc(CN3CCOCC3)c3nc(C)c(Cc4ccc(Cl)cc4F)n3n2)n[nH]1 [gandotinib]
In outline:
as §1

Compound in assay [2]: Cc1cccc(CC(=O)N2CCc3c2ccc(-c2cn(C)c4ncnc(N)c24)c3F)n1
In outline:
as §1

Compound in a further assay: Cc1cc(Nc2cc(N3CCN(C)CC3)nc(Sc3ccc(NC(=O)C4CC4)cc3)n2)n[nH]1 [tozasertib]
In outline: as §1

Chain of UniProt Q9Y4D7 (Q9Y4D7 whole entry, looked up): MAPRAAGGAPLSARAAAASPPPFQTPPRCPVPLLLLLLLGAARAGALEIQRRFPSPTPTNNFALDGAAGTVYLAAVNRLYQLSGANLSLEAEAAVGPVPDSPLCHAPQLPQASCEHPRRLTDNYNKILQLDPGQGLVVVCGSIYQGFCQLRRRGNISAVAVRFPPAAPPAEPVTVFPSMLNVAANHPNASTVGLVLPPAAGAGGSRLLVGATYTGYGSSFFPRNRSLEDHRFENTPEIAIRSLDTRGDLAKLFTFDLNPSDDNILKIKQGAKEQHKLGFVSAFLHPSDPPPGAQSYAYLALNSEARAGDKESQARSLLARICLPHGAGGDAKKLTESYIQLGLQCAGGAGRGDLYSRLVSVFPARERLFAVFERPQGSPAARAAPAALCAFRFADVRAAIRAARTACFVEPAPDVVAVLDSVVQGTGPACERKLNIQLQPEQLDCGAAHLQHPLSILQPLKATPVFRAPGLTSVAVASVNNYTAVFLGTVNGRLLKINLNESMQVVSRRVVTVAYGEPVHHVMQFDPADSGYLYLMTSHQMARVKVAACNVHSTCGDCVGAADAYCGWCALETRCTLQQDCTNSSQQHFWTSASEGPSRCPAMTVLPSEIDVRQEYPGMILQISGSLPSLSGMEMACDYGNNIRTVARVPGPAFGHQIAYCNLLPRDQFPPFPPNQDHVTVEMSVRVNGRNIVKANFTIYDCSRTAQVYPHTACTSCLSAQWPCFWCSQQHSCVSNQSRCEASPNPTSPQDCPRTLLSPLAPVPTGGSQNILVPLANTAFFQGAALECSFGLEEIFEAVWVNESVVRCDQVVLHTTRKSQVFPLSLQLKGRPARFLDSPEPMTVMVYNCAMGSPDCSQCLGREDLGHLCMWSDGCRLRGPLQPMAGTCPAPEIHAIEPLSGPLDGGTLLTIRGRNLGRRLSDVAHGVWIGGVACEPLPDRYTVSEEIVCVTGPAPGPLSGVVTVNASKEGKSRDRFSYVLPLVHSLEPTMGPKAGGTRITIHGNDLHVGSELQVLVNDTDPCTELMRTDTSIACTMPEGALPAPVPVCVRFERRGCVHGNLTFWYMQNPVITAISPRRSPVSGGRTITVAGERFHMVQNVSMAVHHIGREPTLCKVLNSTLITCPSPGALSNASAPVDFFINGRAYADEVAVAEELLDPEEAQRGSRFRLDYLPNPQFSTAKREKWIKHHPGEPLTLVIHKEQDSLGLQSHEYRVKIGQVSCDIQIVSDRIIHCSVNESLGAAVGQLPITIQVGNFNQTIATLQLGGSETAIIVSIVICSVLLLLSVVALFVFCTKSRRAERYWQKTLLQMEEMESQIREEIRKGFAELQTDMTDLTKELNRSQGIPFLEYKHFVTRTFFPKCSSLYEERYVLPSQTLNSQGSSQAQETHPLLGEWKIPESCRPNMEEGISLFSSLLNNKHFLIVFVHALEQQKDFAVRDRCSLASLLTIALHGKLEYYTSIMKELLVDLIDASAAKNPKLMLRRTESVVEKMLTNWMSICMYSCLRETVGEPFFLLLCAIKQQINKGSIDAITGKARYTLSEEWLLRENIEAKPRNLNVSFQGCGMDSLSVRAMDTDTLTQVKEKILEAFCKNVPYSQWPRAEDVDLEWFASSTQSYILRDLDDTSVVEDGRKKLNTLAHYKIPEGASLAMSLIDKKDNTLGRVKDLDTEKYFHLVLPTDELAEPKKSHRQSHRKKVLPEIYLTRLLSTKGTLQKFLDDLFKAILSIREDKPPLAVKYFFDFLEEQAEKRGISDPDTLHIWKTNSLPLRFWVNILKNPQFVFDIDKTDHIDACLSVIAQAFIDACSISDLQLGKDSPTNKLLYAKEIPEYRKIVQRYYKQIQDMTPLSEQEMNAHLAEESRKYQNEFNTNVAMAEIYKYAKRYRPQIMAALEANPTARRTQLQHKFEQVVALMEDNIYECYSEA
Chain of UniProt O00329 (O00329 whole entry, looked up): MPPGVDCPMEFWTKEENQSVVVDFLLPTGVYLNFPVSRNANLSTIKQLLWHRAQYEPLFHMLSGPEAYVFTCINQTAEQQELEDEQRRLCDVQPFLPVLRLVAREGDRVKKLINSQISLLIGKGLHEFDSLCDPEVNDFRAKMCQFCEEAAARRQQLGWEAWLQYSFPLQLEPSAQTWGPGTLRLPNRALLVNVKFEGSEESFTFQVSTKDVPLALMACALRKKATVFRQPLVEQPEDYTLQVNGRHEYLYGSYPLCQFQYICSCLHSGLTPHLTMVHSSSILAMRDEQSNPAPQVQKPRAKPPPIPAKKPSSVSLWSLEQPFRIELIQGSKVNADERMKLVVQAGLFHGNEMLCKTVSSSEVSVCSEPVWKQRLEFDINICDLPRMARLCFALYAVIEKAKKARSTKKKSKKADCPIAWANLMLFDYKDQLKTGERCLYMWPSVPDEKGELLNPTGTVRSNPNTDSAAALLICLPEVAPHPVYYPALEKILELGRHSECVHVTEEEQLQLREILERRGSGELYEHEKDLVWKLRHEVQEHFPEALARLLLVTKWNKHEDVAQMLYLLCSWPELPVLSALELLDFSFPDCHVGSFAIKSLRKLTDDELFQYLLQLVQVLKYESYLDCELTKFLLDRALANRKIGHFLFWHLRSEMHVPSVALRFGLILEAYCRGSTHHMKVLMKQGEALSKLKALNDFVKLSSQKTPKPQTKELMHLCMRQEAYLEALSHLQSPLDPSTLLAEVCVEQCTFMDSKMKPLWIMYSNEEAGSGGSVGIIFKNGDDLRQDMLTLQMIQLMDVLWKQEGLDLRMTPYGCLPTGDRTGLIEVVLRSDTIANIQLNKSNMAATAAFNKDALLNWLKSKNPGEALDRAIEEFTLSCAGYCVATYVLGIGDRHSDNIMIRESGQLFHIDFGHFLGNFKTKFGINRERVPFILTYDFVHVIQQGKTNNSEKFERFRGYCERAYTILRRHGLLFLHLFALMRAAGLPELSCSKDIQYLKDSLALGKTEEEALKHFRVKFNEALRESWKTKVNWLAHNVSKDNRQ

For the target PLXND1 (UniProt Q9Y4D7), the log2 fold change with pictilisib is 0.018; in the assay with crizotinib, 0.067; with duvelisib it was -0.031; with doramapimod, 0.171; with bafetinib, -0.461 (active).

As for PIK3CD (UniProt O00329), the log2 fold change in the assay with lapatinib was -0.043; with pictilisib it was 0.142; in the assay with crizotinib, -0.037; in assay [1] it was 0.035; with duvelisib, 0.477 (active); with gandotinib, 0.389. The log2 fold change was 0.03 with doramapimod, -0.136 with bafetinib and -0.016 in assay [2].

As for PFN1 (UniProt I3L3D5), the log2 fold change with lapatinib was 0.066; in the assay with pictilisib it was -0.062; in assay [1], 0.524 (active); in the assay with gandotinib, -0.15; with tozasertib, -0.051; in the assay with bafetinib, -0.19. Further, the log2 fold change in assay [2] was 0.015.
